In PubChem BioAssay (NCI):
The panel holds about 83,000 compounds, 20% with a hit somewhere; the sample as a whole holds those more often.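 In brief: 96-well plates, 48 h treatment, single concentration, percent growth endpoint.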 Values without a mark were called inactive. Activity calls are given as the source filed them. Rule for the calls: active = growth percent below 10; inactive = the rest.

tested on: SF-268 CNS; assay: NCI-60 one-dose screen, 48 h (100 = growth as untreated, 0 = no growth, -100 = all killed); conditions: 10 µM unless noted

SMILES | growth
C=C1C(=O)O[C@@H]2C3C(=C(C)CC[C@@H]12)CC1O[C@]13C (stereo partly specified) | 91.2% [6.75 µM]
COc1cccc(CNc2c3ccccc3nc3ccccc23)c1OC | 61.7%
Nc1c(Cl)cc(/C=C2\C=Cc3ccccc32)cc1Cl | 105%
CSc1ccc2c3c(n(C[C@H](O)CO)c(=O)c2c1)-c1ccccc1C3=O | 44%
COc1cc(-c2ccc[nH]2)[nH]c1/C=C1\N=C(C)C(CC(=O)OCC(C)(C)C)=C1C | -70.8% (active)
Brc1ccc(Nc2nc(Nc3cnc4ccccc4c3)c3[nH]cnc3n2)cc1 | 76.6%
CS(=O)(=O)Nc1cc(-c2ccc3ncnc(Nc4ccc(F)c(Cl)c4)c3c2)ccc1Cl | 52.7%
CSc1ccc2c3c(n(CCCn4ccnc4)c(=O)c2c1)-c1ccccc1C3=O | 31.7%
O=C(/C=C/c1cn(-c2ccccc2)nc1-c1ccccc1)CCC(=O)NO | 97%
O=C(/C=C/c1ccccc1)c1cccc2ccccc12 | 42.1%
CCOC(=O)/C=C1\S/C(=N\Nc2cc(=O)[nH]c3ccc(Br)cc23)N(c2ccccc2)C1=O | 85.6%
CC(=O)c1ccc(-n2cc(CN3CCN(c4cc5c(cc4F)c(=O)c(C(=O)O)cn5C4CC4)CC3)nn2)cc1 | 85.3%
CS(=O)(=O)Nc1cc(-c2ccc3ncnc(Nc4ccc(OCc5ccccn5)c(Cl)c4)c3c2)cnc1Cl | 10.9%
COc1ccc2c(c1)c(-c1nc(-c3ccc4ccccc4c3)cs1)cn2C | 100%
CCOC(=O)c1c(C)nc2ccccc2c1/C=C/c1ccc(F)cc1 | 85.2%
CC1(C)N=C(N)N=C(N)N1c1ccc(S(=O)(=O)Nc2nccs2)cc1 | 94.3%
COC(=O)c1sccc1-c1cc(O)c(C(=O)Nc2ccccc2)s1 | 91.7%
CCOC(=O)NC(=S)n1oc(=O)c2ccccc21 | 96.1%
O=C1CCC(C(=O)N/N=C/c2cc(F)ccc2F)N1 (stereo unspecified) | 97.2%
COc1ccccc1/C=C/C(=O)Nc1ccc(F)cc1 | 99.7%
COc1ccc(/C=N/Nc2c3ccccc3nc3ccccc23)cc1 | 96%
O=[N+]([O-])c1ccccc1Sc1ccccc1[N+](=O)[O-] | 88%
C[C@@H]1CN(c2cnc(C(=O)Nc3cc(F)cc4cccnc34)cn2)C[C@H](C)N1 | 88.1%
CC1(C)CC[C@]23CC[C@]4(C)[C@H](CC[C@@H]5[C@@]6(C)C/C(=C/O)C(=O)C(C)(C)[C@@H]6CC[C@]54C)[C@H]2[C@H]1OC3 | 108%
c1cc(OCCCCCOc2cccc(-c3nc4ccccc4[nH]3)c2)cc(-c2nc3ccccc3[nH]2)c1 | 61.3%
O=CN1N=C(c2cccc(Nc3ccnc4cc(Cl)ccc34)c2)CC1c1ccc(Cl)cc1 (stereo unspecified) | 37.1%
COc1ccc(/C=C2\c3cc(OC)c(OC)c(OC)c3CC[C@@H]2O)cc1F | 53.9%

tested on: SF-295 CNS; assay: as above; conditions: 10 µM unless noted

SMILES | growth
C[C@H](c1nc2ccc(C#N)cc2[nH]1)[C@H]1CC[C@H]2[C@@H]3CCC4=CC(=O)CC[C@]4(C)[C@H]3CC[C@]12C | 48.7%
O=c1cc(C(F)(F)F)c2cc(-c3cc4ccccc4c(=O)o3)c(O)cc2o1 | 89.4%
Nc1ccc(-c2ccncc2)cc1NC(=O)N1CCCC1 | 103%
COc1cccc(-c2cn3nc(-c4cn(C)c5ccccc45)sc3n2)c1 | 96.3%
CC(C)(C)c1ccc(S(=O)(=O)Oc2ccc(-c3sc4cc(OS(=O)(=O)c5ccc(C(C)(C)C)cc5)ccc4c3C(=O)c3ccc(OCCN4CCCCC4)cc3)cc2)cc1 | 94.5%
CCN(CC)CCn1c2ccc(OC)cc2c2sc3cc(O)ccc3c(=O)c21 | 17.9%
C=C1C(=O)O[C@H]2[C@H]1CC/C(COC(=O)NCc1ccc(Cn3c(=O)sn(-c4ccc(I)cc4)c3=O)cc1)=C\CC[C@@]1(C)O[C@@H]21 | 99.8%
O=C(Nc1nc(Cl)nc(Nc2ccc(N3CCOCC3=O)cc2)n1)c1ccc(Cl)s1 | 92.7%
COc1cc(OC)c2c(=O)c3c(CC=C(C)C)cc(OC)c(O)c3oc2c1 | 89.7%
O=S(=O)(Nc1cc(Sc2nc3ccccc3s2)c(O)c2ccccc12)c1ccc2ccccc2c1 | 87.7%
Nc1cccc(-c2ccc(COc3ccc(CC4SC(=O)NC4=O)cc3)cc2)c1 (stereo unspecified) | 63.8%
COc1ccc(-c2nc(SCC(=O)Nc3nc4ccc(C)cc4s3)[nH]c(=O)c2C#N)cc1OC | 96.4%
C=C1C(=O)O[C@@H]2C3C(=C(C)CC[C@@H]12)CC1O[C@]13C (stereo partly specified) | 102% [6.75 µM]
COc1cccc(CNc2c3ccccc3nc3ccccc23)c1OC | 33%
Nc1c(Cl)cc(/C=C2\C=Cc3ccccc32)cc1Cl | 115%
CSc1ccc2c3c(n(C[C@H](O)CO)c(=O)c2c1)-c1ccccc1C3=O | 14.3%
COc1cc(-c2ccc[nH]2)[nH]c1/C=C1\N=C(C)C(CC(=O)OCC(C)(C)C)=C1C | -81.8% (active)
Brc1ccc(Nc2nc(Nc3cnc4ccccc4c3)c3[nH]cnc3n2)cc1 | 84.7%
CS(=O)(=O)Nc1cc(-c2ccc3ncnc(Nc4ccc(F)c(Cl)c4)c3c2)ccc1Cl | 15.6%
CSc1ccc2c3c(n(CCCn4ccnc4)c(=O)c2c1)-c1ccccc1C3=O | 12.1%

SMILES | growth
O=C(/C=C/c1cn(-c2ccccc2)nc1-c1ccccc1)CCC(=O)NO | 96.1%
O=C(/C=C/c1ccccc1)c1cccc2ccccc12 | 34.8%
CCOC(=O)/C=C1\S/C(=N\Nc2cc(=O)[nH]c3ccc(Br)cc23)N(c2ccccc2)C1=O | 100%
CC(=O)c1ccc(-n2cc(CN3CCN(c4cc5c(cc4F)c(=O)c(C(=O)O)cn5C4CC4)CC3)nn2)cc1 | 95.9%
CS(=O)(=O)Nc1cc(-c2ccc3ncnc(Nc4ccc(OCc5ccccn5)c(Cl)c4)c3c2)cnc1Cl | -2.49% (active)
COc1ccc2c(c1)c(-c1nc(-c3ccc4ccccc4c3)cs1)cn2C | 104%
CCOC(=O)c1c(C)nc2ccccc2c1/C=C/c1ccc(F)cc1 | 67.7%
CC1(C)N=C(N)N=C(N)N1c1ccc(S(=O)(=O)Nc2nccs2)cc1 | 101%
COC(=O)c1sccc1-c1cc(O)c(C(=O)Nc2ccccc2)s1 | 99.4%
CCOC(=O)NC(=S)n1oc(=O)c2ccccc21 | 103%
O=C1CCC(C(=O)N/N=C/c2cc(F)ccc2F)N1 (stereo unspecified) | 99.5%
COc1ccccc1/C=C/C(=O)Nc1ccc(F)cc1 | 96%
COc1ccc(/C=N/Nc2c3ccccc3nc3ccccc23)cc1 | 90.3%
O=[N+]([O-])c1ccccc1Sc1ccccc1[N+](=O)[O-] | 101%
C[C@@H]1CN(c2cnc(C(=O)Nc3cc(F)cc4cccnc34)cn2)C[C@H](C)N1 | 101%
CC1(C)CC[C@]23CC[C@]4(C)[C@H](CC[C@@H]5[C@@]6(C)C/C(=C/O)C(=O)C(C)(C)[C@@H]6CC[C@]54C)[C@H]2[C@H]1OC3 | 103%
c1cc(OCCCCCOc2cccc(-c3nc4ccccc4[nH]3)c2)cc(-c2nc3ccccc3[nH]2)c1 | 8.95% (active)
O=CN1N=C(c2cccc(Nc3ccnc4cc(Cl)ccc34)c2)CC1c1ccc(Cl)cc1 (stereo unspecified) | 11.7%
COc1ccc(/C=C2\c3cc(OC)c(OC)c(OC)c3CC[C@@H]2O)cc1F | 17%
